Each structure is given as a SMILES string.

Our source for the composite z-score values is PubChem BioAssay.

A short description of this test: probe aNog binding to arrayed compounds – biochemical, biotinylated probe, 635/667 nm fluorescence, primary screen (AID 1115).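 Note: probe is biotinylated aNog protein used at 0.15 µg/mL for 1 h at 4 C; z-score combines 667 nm fluorescence of each spot with its signal to noise.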 The following applies: small-molecule microarray, higher = more signal.
Take `COCCOC(=O)N1C(=O)[C@@]2(c3cc(C#CCC(C(=O)OC)C(=O)OC)ccc31)[C@H](c1ccc(OCCO)cc1)N1[C@H](c3ccccc3)[C@H](c3ccccc3)OC(=O)[C@H]1[C@@H]2C(=O)N1CCCCCCC1`: the composite z-score worked out at 3.08.
As for `Cc1ccc(S[C@]2(C(=O)NCC(F)(F)F)CC(=O)N(C3CCCCC3)[C@@H]2c2ccc(CO)cc2)cc1`, the composite z-score is -0.546.
Regarding `COCCOC(=O)N1C(=O)[C@@]2(c3ccccc31)[C@H](C(N)=O)[C@H]1C(=O)O[C@H](c3ccccc3)[C@H](c3ccccc3)N1[C@@H]2c1ccc(OCCO)cc1`, the composite z-score was -0.0161.
The molecule `C=CCC(OC(C)=O)[C@@H]1[C@@H](N(Cc2ccc(-c3cccc(C(F)(F)F)c3)o2)C(=O)c2cccc3ccccc23)c2cc(OCCCO)ccc2N1C(=O)c1ccc2ccccc2c1` (stereo partly drawn) displayed a composite z-score of 0.0649.
`COc1ccc(NC(=O)O[C@H]2[C@H](OC(=O)Nc3ccc4c(c3)OCO4)[C@H](OC(=O)Nc3ccc4c(c3)OCO4)[C@@H](OC)O[C@@H]2CO)cc1` returned a composite z-score of -0.147.
`[N-]=[N+]=NCc1ccccc1C[C@]1(C(=O)N2CCOCC2)N=C(c2ccc(OCCCO)cc2)O[C@H]1c1ccccc1CN=[N+]=[N-]`: the composite z-score worked out at 0.967.
Turning to `CCCCC(=C=CC[C@@H](O)c1cccc(OCCO)c1)CCO`, the composite z-score is -0.405.
In the case of `CC(C)C[C@@H]1NC(=O)[C@H]2C[C@@H](C(=O)NCCCCCCNC(=O)CS)[C@@H](c3ccc(O)cc3)N2C1=O` it was -0.164.
For the molecule `C=CCC(OC(C)=O)[C@@H]1[C@@H](N(Cc2cc3ccccc3o2)C(=O)Cc2ccc(OC)cc2)c2cc(OCCCO)ccc2N1C(=O)Cc1ccc(OC)cc1` (stereo partly drawn), the composite z-score is -0.303.
`COc1ccc([Si](C)(C)[C@H]2[C@H](CCn3cc([C@H](O)c4ccccc4)nn3)O[C@@]3(C(=O)N(c4ccccc4)c4ccccc43)[C@@H]2C)cc1`: the composite z-score is -0.143.
In the case of `Cc1ccccc1C(O)C1C=CC2C(=O)N(c3ccccc3)C(=O)C2N1Nc1ccccc1F` (stereo not drawn), the composite z-score was found to be 1.81.
In the case of `C=CC[C@@]1(C(=O)N(C)C)N=C(c2ccc(OCCCO)cc2)O[C@@H]1c1ccccc1` it was -0.42; in that of `CCCCC(O)C1C=CC2C(=O)N(C)C(=O)C2N1Nc1ccccc1` (stereo not drawn), -0.0683.
In the case of `COC(=O)C1=CC(CCCO)=CC(c2ccc(CN3CCCC3)cc2)N(Cc2sc3ccccc3c2Cl)C=C1C(=O)OC` (stereo not drawn) it was 2.08.
Then `C=C(/C(=C/C[C@@H](OC(C)=O)c1ccccc1OCCO)c1cc(C(=O)OC)ccc1OC)C(C)C`, with 0.051.
`CCCC=C(CCC)[C@@H](NC(=O)c1ccccc1)c1ccc(C(=O)OC)cc1` came in with a composite z-score of 1.71.
Then `COC(=O)[C@@]1(Cc2ccc(OC)cc2)[C@@H]2[C@@H](CC(=O)[C@H]2CC(=O)C(=O)N2CCCC2)CN1C(=O)c1ccccc1`, with 2.97.
In the case of `CCCCCN1CC=CC23O[C@@H]4C=CCOC(=O)[C@@H]4[C@H]2C(=O)N(CCCCCO)[C@@H]3C1=O` (stereo partly drawn) it was -0.223.
In turn, `COc1ccc(CCNC(=O)[C@@]2(Sc3ccc(C)cc3)CC(=O)N(Cc3cc(C(F)(F)F)cc(C(F)(F)F)c3)[C@@H]2c2ccc(CO)cc2)cc1` showed a composite z-score of -0.54.
Then `CN1C(=O)[C@]2(CCC(=O)OC(C)(C)C)N=C(c3ccc(OCCCO)cc3)O[C@@H]2c2ccccc21`, with 0.346; and `COC(=O)[C@@]1(Cc2ccccc2CN=[N+]=[N-])COC(c2ccc(OCCCO)cc2)=N1`, with 0.199.
Then `CCCC[C@H]1OB(O)C[C@H]2C1=C(C)C[C@H]1C(=O)C=CC(=O)[C@H]12`, with -0.109.
`O=C1O[C@H](c2ccccc2)[C@H](c2ccccc2)N2[C@H]1[C@@H](C(=O)NC[C@H](O)c1ccccc1)[C@]1(C(=O)Nc3ccc(C#CCCO)cc31)[C@H]2c1ccccc1OCCO`: the composite z-score was -0.0503.
In turn, `CCC[C@@H]1[C@@H](Sc2ccccc2)[C@@H](C(=O)O)[C@H](c2ccc(C)cc2)N1S(=O)(=O)c1ccc(C)cc1` displayed a composite z-score of -0.0987.
In turn, `CC(C)(C)OC(=O)CC[C@]1(C(=O)N2CCOCC2)N=C(c2ccc(OCCCO)cc2)O[C@H]1c1ccccc1CN=[N+]=[N-]` came in with a composite z-score of 1.92.
Take `COC(=O)[C@@]1(Cc2ccc(F)cc2)[C@H]2c3cc(C(=O)N(C)C)n(CCN4CCOCC4)c3C[C@H]2CN1C(=O)c1ccccc1`: the composite z-score is 0.932.
In the case of `O=C1OCCC/C=C\[C@H]2OC34C=CCN(Cc5ccccc5)C(=O)[C@H]3N(CCCCCO)C(=O)[C@@H]4C12` (stereo partly drawn) it was 0.0847; in that of `CCOC(=O)C[C@H]1[C@H](OC(=O)c2ccc(C(=O)c3ccccc3)cc2)[C@@H](NC(=O)c2ccc3ccccc3c2)c2cc(OCCCO)ccc2N1C(=O)c1ccc2ccccc2n1`, -0.188.
